# Results filed as inconclusive are left out. A number with no mark means an inactive call. The call rests on the fitted dose curve; in most records, active means well fitted inhibition curve with a large enough effect; inconclusive means small, poorly fitted or top-dose-only effect; inactive means flat fitted curve, though single readings scatter.
# Target: Aldehyde dehydrogenase, mitochondrial (Homo sapiens) (UniProt P05091)
# Assay: qHTS for Inhibitors of the Aldehyde Dehydrogenase Family (ALDH2) Primary screen (AID 2061308);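 further: plate controls were vehicle for no effect and reference inhibitor for full effect; nearly all actives have a fitted effect of over 55% in size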
# Details: ALDH2 enzyme inhibition qHTS, 1536-well; series mostly up to 56 µM; activity change, negative = inhibition: at the top concentration
row,SMILES,"activity change, negative = inhibition"
1,CC1=C(C(=O)Nc2ccccc2)C(c2ccccc2Cl)N=C(Nc2nc3ccccc3o2)N1 (stereo not given),11.4%
2,Cc1ccc(NS(=O)(=O)c2cc3c(cc2Cl)NC(=O)CO3)cc1Cl,-3.02%
3,CC(=O)Nc1sc2c(c1-c1ccc(-c3nn[nH]n3)cc1)CCNC2,-16.9%
4,CC(C)c1ccccc1-c1nccc(NCc2ccc(-c3ccnc(C(F)(F)F)c3)cc2)n1,-13.1%
5,O=C(Nc1ccc(S(=O)(=O)Nc2nccs2)cc1)C1CCC2(CC1)CC2,1.16%
6,O=[S+]([O-])(c1ccc2c(c1)OCCO2)N1CCN([S+](=O)([O-])c2ccc(F)cc2Br)CC1,9.26%
7,COCCN(CCOC)c1nc(C)nc2c1nc(-c1ccccc1)n2CC1CCN(C)CC1,14.7%
8,O=C1C(F)N([S+](=O)([O-])c2ccc3c(c2)OCCO3)CCN1[S+](=O)([O-])c1c(F)cccc1F (stereo not given),-2.31%
9,c1nc(NCC2CCCO2)c2ccc(-c3ccc4c(c3)OCO4)cc2n1 (stereo not given),-28.9%
10,Cc1c(C(O)(c2ccccc2)c2ccccc2)[n+]2ccccc2n1C,7.01%
11,O=C(CNC(=O)C1CCCCC1)OC(C(=O)Nc1cc(C(F)(F)F)ccc1Cl)c1ccccc1 (stereo not given),5.3%
12,O=S1(=O)N=C(Oc2ccccc2C(F)(F)F)c2ccccc21,-6.74%
13,Cc1cc(C)n2ncc(C(=O)Nc3cccc(C(F)(F)F)c3)c2n1,7.62%
14,CN(C)c1ccccc1-c1csc(N2CCC(C(N)=O)CC2)n1,17.4%
15,O=C(Cc1ccccc1)NC(c1ccco1)c1cc(Cl)c2cccnc2c1O (stereo not given),-5.78%
16,CN(C)C(=O)c1cccc(-c2csc(N3CCC(C(N)=O)CC3)n2)c1,-15.1%
17,COc1cccc(Cn2ncc3c4sc(Br)cc4n(C)c3c2=O)c1,2.14%
18,COc1cccc(-c2ccc3ncnc(N(C)Cc4ccco4)c3c2)c1,0.617%
19,CC(=O)Nc1sc2c(c1-c1cccc(N(C)C)c1)CCNC2,5.46%
20,COc1cc(Cn2ncc3c4sc(C)cc4n(C)c3c2=O)cc(OC)c1,9.72%

row,SMILES,"activity change, negative = inhibition"
1,COc1ccc(NS(=O)(=O)c2ccccc2C(=O)O)cc1,5.47%
2,Clc1ccc2ncc(-c3cccc(NC4CCNC4)n3)n2c1 (stereo not given),-8%
3,COc1cnccc1-c1nc(Nc2ccc(F)c(F)c2)c2ccccc2n1,5.21%
4,O=C1CCc2cc(S(=O)(=O)Nc3cccnc3)ccc2N1,-4.67%
5,NCCCC[C@H](N)C(=O)Nc1ccc(Cl)cc1C(=O)c1ccc[nH]1,-17.9%
6,O=C1c2ccccc2C(=O)N1c1cccc(O)c1,-0.55%
7,CCCCN1C(=O)c2ccccc2NC1c1ccc(OC)c(COc2c(C)cc(NC(C)=O)cc2C)c1 (stereo not given),-1.86%
8,COc1cccc(N2C(=O)c3ccccc3C2=O)c1,6.52%
9,O=C(Nc1ccccn1)c1sc2ccccc2c1Cl,-15.9%
10,COc1ccc(C(=O)N(Cc2ccccc2)Cc2ccccc2)cc1COc1ccc(NC(C)=O)cc1,11.7%
11,O=C(OCC#CCSc1nnc(-c2cccc3ccccc23)o1)c1ccc(F)c(F)c1,-7.33%
12,Cc1cc2c(s1)c1cnn(Cc3ccccc3Cl)c(=O)c1n2C,-1.07%
13,O=C(OCC#CCSc1nnc(-c2cccc3ccccc23)o1)c1sc2ccccc2c1Cl,5.89%
14,CCOC(=O)C1CCN(C(=O)C(C)(C)NC(=O)Nc2ccc(F)c(F)c2)CC1,2%
15,Cc1nc(N2CCOCC2)c2nc(-c3ccccc3)n(CCN3CCOCC3)c2n1,7.07%
16,O=C(Nc1nc(-c2ccccc2)cs1)c1ccncc1NS(=O)(=O)c1ccc2c(c1)CCC2,-9.79%
17,Cn1nnnc1Sc1ncnc2scc(-c3cccc(F)c3)c12,9.28%
18,CC(C)(C)OC(=O)Cc1nnc(-c2cc3ccccc3[nH]2)o1,13.3%
19,Cc1cc(C)nc(NC(=S)N2CCN(c3nnc(C(F)(F)F)s3)CC2)c1,12.9%
20,O=C(Nc1ccc(Cl)c(Cl)c1)Nc1nc(-c2ccncc2)cs1,1.15%

# From PubChem BioAssay (NCATS)
